# PubChem BioAssay (NCATS)
# Results filed as inconclusive are left out. Where a call stands in place of a potency, no number is given. Active and inactive are the calls of the source. The call rests on the fitted dose curve; in most records, active means well fitted cell-killing curve with a large enough effect; inconclusive means small, poorly fitted or top-dose-only effect, or effect the other way; inactive means no such curve, though single readings can be large or run the other way.
# Experiments:
# [1] = Viability qHTS for spleen associated tyrosine kinase inhibitor (SYKi) naive MV4-11 cells (AID 1963823); further: nearly all actives have a fitted effect of over 40% in size
# How it was run: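 Luminescence from CellTiter-Glo, developed 10 min at room temperature, gave viability of MV4-11 cells never exposed to SYK inhibitor. Cells (500/well) had been incubated with compounds for 72 hr under standard culture conditions.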
# [2] = Viability qHTS for spleen associated tyrosine kinase inhibitor (SYKi) drug resistant MV4-11 cells (AID 1963824); further: nearly all actives have a fitted effect of over 35% in size
# How it was run: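 SYK-inhibitor-resistant MV4-11 AML cells were seeded at 500 per well onto compound and cultured 72 hours (37 °C, 5% CO2). CellTiter-Glo was then added, and after 10 min at room temperature, luminescence gave viability.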
# Potency means the concentration at half of the fitted maximal effect.
SMILES,Potency [1],Potency [2],viability (% of control) [1],"viability, % of control [2]"
COC(=O)C(C)C1CCC2(C)C(=O)C=CC(C)(O)C2C1O (configuration not stated),inactive,inactive,–,–
C=C1CC[C@H]2[C@@](C)(CCC(OC3OC(CO)C(O)C(O)C3O)[C@@]2(C)CO)C1C(=O)CC1=CCOC1=O (some centres not stated),inactive,inactive,–,–
CCN(CC)C(=O)C(c1ccccc1)N1CCN(c2ccc(NC(=O)c3ccccc3-c3cccnc3)cc2F)CC1 (configuration not stated),inactive,inactive,–,–
CC1CCC2(C(=O)OC3OC(COC4OC(CO)C(O)C(O)C4O)C(O)C(O)C3O)CCC3(C)C(=CCC4C5(C)CCC(O)C(C)(C(=O)O)C5CCC43C)C2C1(C)O (configuration not stated),–,–,98.4% [at 9.25 µM] (inactive),98.8% [at 9.25 µM] (inactive)
COC(=O)c1c(CC=C(C)C)c(OC2OC(CO)C(O)C(O)C2O)c2ccccc2c1OC1OC(CO)C(O)C(O)C1O (configuration not stated),inactive,inactive,–,–
CC(CCc1ccccn1)(CCc1ccccn1)C(=O)c1ccccc1,inactive,inactive,–,–
CC1(C)C2CC[C@]3(C)C(C(=O)C=C4[C@H]5C[C@@](C)(C(=O)O)CC[C@]5(C)CC[C@]43C)[C@@]2(C)CC[C@@H]1O (some centres not stated),inactive,inactive,–,–
CC(C)CCNC(=O)c1ccc2c(c1)nc(Nc1n[nH]c3ccc(-c4ccccc4OC(F)(F)F)cc13)n2C1CCC(O)CC1 (configuration not stated),16.4 µM (active),16.4 µM (active),–,–
N#CCC(C1CCCC1)n1cc(-c2ncnc3[nH]ccc23)cn1 (configuration not stated),10.3 µM (active),10.3 µM (active),–,–
N=C(N)c1ccc2nc(-c3cc(CC(=O)NC(CC(=O)O)C(=O)O)cc(-c4cc(S(N)(=O)=O)ccc4O)c3O)[nH]c2c1 (configuration not stated),inactive,inactive,–,–
CCC(C(=O)OCCOCCN(CC)CC)c1ccccc1 (configuration not stated),inactive,inactive,–,–
CC1=C(C)C(=O)OC(C(C)C2CCC3C4C5OC5C5(O)CC(OC6OC(CO)C(OC7OC(C)C(O)C(O)C7O)C(O)C6O)CC(O)C5(C)C4CCC23C)C1 (configuration not stated),inactive,inactive,–,–
C/C1=C\C[C@H](O[C@@H]2O[C@H](CO)[C@@H](O)[C@H](O)[C@H]2O)/C(C)=C/[C@H]2OC(=O)[C@H](C)[C@@H]2CC1,inactive,inactive,–,–
CC(O)CO[C@@H]1O[C@H](CO)[C@@H](O)[C@H](O)[C@H]1O (some centres not stated),inactive,inactive,–,–
COCC1OC(OC(C)(C)C2CCC3(C)C=C(C4CCC5C4(C)CC(O)C4OC(C(C)(C)OC6OC(CO)C(O)C(O)C6NC(C)=O)CCC45C)CCC3O2)C(NC(C)=O)C(O)C1O (configuration not stated),–,–,92.4% [at 9.25 µM] (inactive),108% [at 9.25 µM] (inactive)
O=C(/C=C/c1ccc(O)cc1)OC[C@]12O[C@H]1[C@@H](O)[C@@H]1C=CO[C@@H](O[C@@H]3O[C@H](CO)[C@@H](O)[C@H](O)[C@H]3O)[C@@H]12,inactive,inactive,–,–

SMILES,Potency [1],Potency [2],viability (% of control) [1],"viability, % of control [2]"
C=CC(=O)N1CCC(C2CCNc3c(C(N)=O)c(-c4ccc(Oc5ccccc5)cc4)nn32)CC1 (configuration not stated),7.42 µM (active),11.8 µM (active),–,–
CC(C)=CCC[C@](C)(O[C@@H]1O[C@H](CO[C@@H]2OC[C@@H](O)[C@H](O)[C@H]2O)[C@@H](O)[C@H](O)[C@H]1O)[C@H]1CC[C@]2(C)[C@@H]1[C@H](O)C[C@@H]1[C@@]3(C)CC[C@H](O[C@@H]4O[C@H](CO)[C@@H](O)[C@H](O)[C@H]4O[C@@H]4O[C@H](CO)[C@@H](O)[C@H](O)[C@H]4O)C(C)(C)[C@@H]3CC[C@]12C,inactive,inactive,–,–
CCCCN1CCCC[C@H]1C(=O)Nc1c(C)cccc1C,inactive,inactive,–,–
C=C(C(=O)O)C1CCC2(C)CCCC(C)(O)C2C1 (configuration not stated),inactive,inactive,–,–
C[C@@H]1O[C@@H](O[C@@H]2CO[C@@H](O[C@H]3CC[C@@]4(C)C(CC[C@]5(C)C4CC=C4[C@@H]6CC(C)(C)CC[C@]6(C(=O)O[C@@H]6O[C@H](CO)[C@@H](O)[C@H](O)[C@H]6O)CC[C@]45C)[C@]3(C)CO)[C@H](O)[C@H]2O[C@@H]2O[C@H](CO)[C@@H](O)[C@H](O)[C@H]2O)[C@H](O)[C@H](O)[C@H]1O (some centres not stated),–,–,57.4% [at 9.25 µM] (inactive),62.6% [at 9.25 µM] (inactive)
CC(C)=CCC[C@](C)(O[C@@H]1O[C@H](CO[C@@H]2O[C@@H](CO)[C@H](O)[C@H]2O[C@@H]2OC[C@@H](O)[C@H](O)[C@H]2O)[C@@H](O)[C@H](O)[C@H]1O)[C@H]1CC[C@]2(C)[C@@H]1[C@H](O)CC1[C@@]3(C)CC[C@H](O[C@@H]4O[C@H](CO)[C@@H](O)[C@H](O)[C@H]4O[C@@H]4O[C@H](CO)[C@@H](O)[C@H](O)[C@H]4O)C(C)(C)C3CC[C@]12C (some centres not stated),–,–,94.1% [at 9.25 µM] (inactive),92.9% [at 9.25 µM] (inactive)
c1ccc(Cc2ncc3c(n2)CCNCC3)cc1,inactive,inactive,–,–
O=C(O)/C=C/c1ccc(O[C@@H]2O[C@H](CO)[C@@H](O)[C@H](O)[C@H]2O)cc1,inactive,inactive,–,–
CCC(C)C(=O)OC[C@H]1O[C@H](O[C@H]2O[C@H](CO)[C@@H](O)[C@H](O)[C@H]2O)[C@H](O)[C@@H](O)[C@@H]1O (some centres not stated),inactive,inactive,–,–
COc1ccc(CC2NCCc3c2[nH]c2ccc(C)cc32)cc1OC (configuration not stated),9.2 µM (active),7.31 µM (active),–,–
C=C(C(=O)O[C@H]1C/C(C)=C/CC/C(CO)=C/[C@H]2OC(=O)C(=C)[C@H]12)C(O)CO (some centres not stated),2.02 µM (active),0.904 µM (active),–,–
CC1=C2[C@@H]([C@H](C)CC[C@H]2/C=C(\C)C(=O)O)[C@H](O)C1,inactive,inactive,–,–
CN1CCN(S(=O)(=O)c2ccc(-c3cnc(N)c(C(=O)Nc4cccnc4)n3)cc2)CC1,0.893 µM (active),0.796 µM (active),–,–
Cc1cn(C2C[C@H](O)[C@@H](CO)O2)c(=O)[nH]c1=O (some centres not stated),inactive,inactive,–,–
COC(=O)C1=CO[C@@H](O[C@@H]2O[C@H](CO[C@@H]3O[C@H](COC(=O)/C=C/c4cc(OC)c(O)c(OC)c4)[C@@H](O)[C@H](O)[C@H]3O)[C@@H](O)[C@H](O)[C@H]2O)[C@@H]2C(CO)=CC[C@H]12,inactive,inactive,–,–
